{"source": "PubChem BioAssay AID1851", "about": "(National Center for Advancing Translational Sciences (NCATS), 2009)", "note": "“And” between values parts separate entries of the source, which are not always exact repeats. Equal values may be shown once. In all, about 16,000 compounds went through this assay and about 2,600 (16%) were called active. Not shown: some 20% with an inconclusive outcome. Only a sample is shown. Values without a mark were called inactive. Calls follow the shape of the dose curve; as a rule, active = well fitted curve in the direction sought with a large enough effect; inconclusive = small, poorly fitted or top-dose-only effect, or effect the other way; inactive = no such curve, though single readings can be large or run the other way. % is scaled to controls: 0 for no effect and ±100 for the full control effect."}
{"molecular_target": "Cytochrome P450 2D6 (Homo sapiens) (UniProt P10635)", "sequence (P10635 whole entry, looked up)": "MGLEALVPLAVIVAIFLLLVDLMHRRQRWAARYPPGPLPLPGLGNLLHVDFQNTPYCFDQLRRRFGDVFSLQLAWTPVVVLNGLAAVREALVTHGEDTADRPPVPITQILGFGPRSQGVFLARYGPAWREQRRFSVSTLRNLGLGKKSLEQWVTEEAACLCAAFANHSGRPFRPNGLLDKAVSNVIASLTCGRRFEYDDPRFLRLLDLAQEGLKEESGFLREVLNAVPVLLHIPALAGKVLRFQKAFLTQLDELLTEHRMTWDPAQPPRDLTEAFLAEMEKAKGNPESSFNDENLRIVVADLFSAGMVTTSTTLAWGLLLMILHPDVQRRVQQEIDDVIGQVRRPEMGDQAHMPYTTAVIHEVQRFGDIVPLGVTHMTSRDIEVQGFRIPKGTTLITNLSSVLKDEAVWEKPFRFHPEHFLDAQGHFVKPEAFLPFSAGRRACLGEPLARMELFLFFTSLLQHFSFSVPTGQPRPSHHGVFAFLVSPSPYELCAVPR", "assay": "Cytochrome panel assay with activity outcomes", "details": "recombinant CYP, pro-luciferin dealkylation, luminescence, p450-cyp2d6; series mostly up to 57.1 µM; activity, negative = inhibition: at the top concentration"}
{"smiles": "Cn1cc(/C=N/n2cnc3sc4c(c3c2=O)CCCC4)c2ccccc21", "activity, negative = inhibition": "-12.6%"}
{"smiles": "CCc1ccc(NC(=O)C2CCN(S(=O)(=O)c3c(C)[nH]c(=O)[nH]c3=O)CC2)cc1", "activity, negative = inhibition": "0.298%"}
{"smiles": "O=c1cc(-c2ccccc2)oc2cc(O)c(O)c(O)c12", "activity, negative = inhibition": "-2.03%"}
{"smiles": "O=C(NCC(c1cccnc1)N1CCOCC1)Nc1ccccc1", "note": "(stereo not given)", "activity, negative = inhibition": "-29%"}
{"smiles": "O=C(O)c1cc(N=Nc2ccc([N+](=O)[O-])cc2)ccc1O", "activity, negative = inhibition": "-8.54% [at 11.4 µM]"}
{"smiles": "NCC[C@H]1CCC[C@H](CCN)N1", "activity, negative = inhibition": "-7.7%"}
{"smiles": "C=CCn1c(Cc2c[nH]c3ccccc23)nnc1SCC(=O)NCc1ccccc1", "AC50": "15.8 µM (active)"}
{"smiles": "O=C(O)c1ccccc1C1c2ccccc2Oc2ccccc21", "activity, negative = inhibition": "-7.56% [at 11.4 µM]"}
{"smiles": "CN1C(=O)/C(=C\\c2ccccc2)Sc2ccc(C(=O)N3CCN(c4ccccn4)CC3)cc21", "activity, negative = inhibition": "-1.49%"}
{"smiles": "O=C(NC1CCCCC1)C(c1cccs1)N(C(=O)C(F)(F)F)c1ccccc1", "note": "(stereo not given)", "AC50": "10 µM (active)"}
{"smiles": "CCCS(=O)(=O)N1CCN(CC2CC=CCC2)CC1", "note": "(stereo not given)", "AC50": "1.12 µM (active)"}
{"smiles": "Cc1ccc(S(=O)(=O)NC(=O)OC23COCN2COC3)cc1", "activity, negative = inhibition": "18.1% [at 11.4 µM]"}
{"smiles": "O=C(Cc1ccccc1I)Nc1ccccc1", "AC50": "20 µM (active)"}
{"smiles": "CCOC(=O)c1nnn(-c2nonc2N)c1-c1ccc(C)cc1", "activity, negative = inhibition": "1.09%"}
{"smiles": "CCC(C(=O)Nc1cccc(C(F)(F)F)c1)c1ccccc1", "note": "(stereo not given)", "activity, negative = inhibition": "-21.5%"}
{"smiles": "Cc1cc(N2C(=O)C(O)=C(C(=O)c3cccs3)C2c2cccc(O)c2)no1", "note": "(stereo not given)", "activity, negative = inhibition": "-3.43%"}
{"smiles": "COc1cc(-n2ccnc2SC)c(Cl)cc1Cl", "activity, negative = inhibition": "-9.75%"}
{"smiles": "C[C@@H](c1ccccc1)N1C(=O)[C@H]2[C@@H]3[C@H](O)[C@H](O)CC(=O)[C@H]3CC[C@H]2C1=O", "activity, negative = inhibition": "12.3% [at 11.4 µM] and 1.84% [at 11.4 µM]"}
{"smiles": "N[C@@H](Cc1cc(CP(=O)(O)O)cc(-c2ccccc2Cl)c1)C(=O)O", "activity, negative = inhibition": "1.24%"}
{"smiles": "COCCn1c(=O)c(-c2ccccc2)nc2cnc(Oc3ccccc3)nc21", "activity, negative = inhibition": "-1.57%"}
{"smiles": "Cc1ccc(C(=O)c2cn(-c3ccc(F)c(Cl)c3)nn2)cc1", "activity, negative = inhibition": "6.95%"}
{"smiles": "COCCNC(=O)COc1ccc(OCCNC[C@@H](O)COc2ccccc2)cc1", "AC50": "5.01 µM (active)"}
{"smiles": "CCCc1nnc(SCC(=O)N2CCCCC2C)n1CC1CCCO1", "note": "(stereo not given)", "activity, negative = inhibition": "9.36%"}
{"smiles": "O=C(NC(=S)Nc1ccc(C(=O)N2CCOCC2)cc1)c1ccc([N+](=O)[O-])cc1", "activity, negative = inhibition": "17.4%"}
{"smiles": "O=C(Nc1ccc2oc(=O)c(C(=O)O)cc2c1)Oc1ccccc1", "activity, negative = inhibition": "-5.11% [at 11.4 µM]"}
{"smiles": "O=C(O)C1C2C=CC(C2)C1C(=O)N1CCN(C/C=C/c2ccccc2)CC1", "note": "(stereo not given)", "activity, negative = inhibition": "-10.1%"}
{"smiles": "COc1ccc2nc3c(c([Si](C)(C)C(C)(C)C)c2c1)Cn1c-3cccc1=O", "AC50": "2 µM (active)"}
{"smiles": "CSc1nc(C)c2c(n1)N(c1ccc(C(C)C)cc1)CC2", "activity, negative = inhibition": "-7.45%"}
{"smiles": "N#Cc1c(N2CCN(C(=O)c3ccccc3Cl)CC2)nc(-c2ccccc2)c2c1CCCC2", "activity, negative = inhibition": "-17.9%"}
{"smiles": "O=C1c2ccccc2CC[C@H]1CNCCc1ccc(O)cc1", "AC50": "0.398 µM (active)"}
{"smiles": "CC(=O)c1sc(NC(=O)C(C)C)nc1C", "activity, negative = inhibition": "1.86%"}
{"smiles": "O=C(Nc1ccccc1)N1CCCC2(CCN(C(=O)c3cnccn3)CC2)C1", "activity, negative = inhibition": "-1.93%"}
{"smiles": "COc1ccc(C2=CSC(/N=C/c3ccc(F)cc3)=NN2)cc1", "activity, negative = inhibition": "9.92%"}
{"smiles": "Cc1ccccc1C(C(=O)NC1CCCC1)N(C(=O)Cc1cccs1)c1ccc2c(c1)OCCO2", "note": "(stereo not given)", "activity, negative = inhibition": "-26.2%"}
{"smiles": "CSCCC(NC=C1C(=O)OC(C)(C)OC1=O)C(=O)O", "note": "(stereo not given)", "activity, negative = inhibition": "-5.1%"}
{"smiles": "O=S(=O)(/N=C(/Nc1ccccn1)c1ccccc1)c1ccc(Cl)cc1", "activity, negative = inhibition": "17.3%"}
{"smiles": "Cn1c(SC2CCCCC2=O)nnc1-c1ccncc1", "note": "(stereo not given)", "activity, negative = inhibition": "0.704%"}
{"smiles": "Cc1cc(Oc2ccc(-c3ccccc3)cc2)nc(N2CCOCC2)n1", "activity, negative = inhibition": "-22.5%"}
{"smiles": "COc1cccc(-c2cc(NCc3ccccc3)ncn2)c1", "AC50": "12.6 µM (active)"}
{"smiles": "CN(Cc1ccco1)c1ncnc2ccc(-c3ccccc3Cl)cc12", "AC50": "7.94 µM (active)"}
{"smiles": "C[C@H]1C[C@H]2[C@H]3CCC4=CC(=O)C=C[C@@]4(C)[C@]3(F)[C@H](O)C[C@]2(C)[C@@]1(O)C(=O)COP(=O)(O)O", "activity, negative = inhibition": "2.95% [at 11.4 µM]"}
{"smiles": "O=C(O)CNC(=O)c1ccccc1O", "activity, negative = inhibition": "7.44% [at 11.4 µM]"}
{"smiles": "CN(C)S(=O)(=O)c1ccc(C(=O)Nc2ccc(CN3CCCC3)cc2)cc1", "AC50": "2.51 µM (active)"}
{"smiles": "COc1ccc(OC)c(NC(=O)Cn2cccc2)c1", "activity, negative = inhibition": "-4.42%"}
{"smiles": "Cc1cccc(NC(=S)NNC(=O)CC(C)O)c1C", "note": "(stereo not given)", "activity, negative = inhibition": "-3.05%"}
